Compounds without any hit were thinned out: in the full panel of roughly 83,000, 20% have a hit.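 Assay: single dose, 48 h. Readout: percent growth (0 = no net growth; negative = cell death). Active: <10.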 Calls of active or inactive are those of the source.
Tests used:
Assay in all cases: NCI-60 one-dose screen, 48 h (100 = growth as untreated, 0 = no growth, -100 = all killed)
Settings in all cases: 10 µM unless noted
[1] = tested on: SK-MEL-2 melanoma
[2] = tested on: EKVX NSCLC
[3] = tested on: SN12C renal
[4] = tested on: UO-31 renal
[5] = tested on: TK-10 renal
[6] = tested on: ACHN renal
[7] = tested on: CAKI-1 renal
[8] = tested on: A498 renal
[9] = tested on: CCRF-CEM leukemia
[10] = tested on: MOLT-4 leukemia
[11] = tested on: SR leukemia
[12] = tested on: RPMI-8226 leukemia
[13] = tested on: OVCAR-8 ovarian
[14] = tested on: OVCAR-5 ovarian
[15] = tested on: OVCAR-4 ovarian
[16] = tested on: SK-OV-3 ovarian
[17] = tested on: IGROV1 ovarian
[18] = tested on: OVCAR-3 ovarian
[19] = tested on: HS 578T breast
[20] = tested on: NCI/ADR-RES ovarian

Measured: growth

CCCc1cc(=O)n2c(C(=O)Nc3ccc(F)cc3)c(C(=O)Nc3ccc(F)cc3)sc2n1
inactive: [1] 70.7% [30 µM] | [2] 62.5% [30 µM] | [3] 65.7% [30 µM] | [4] 19.3% [30 µM] | [5] 38.9% [30 µM] | [6] 48.4% [30 µM] | [7] 44.3% [30 µM] | [8] 139% [30 µM] | [9] 77.1% [30 µM] | [10] 97.9% [30 µM] | [11] 53.4% [30 µM] | [12] 78.2% [30 µM] | [13] 16.6% [30 µM] | [14] 74.7% [30 µM] | [15] 36.9% [30 µM] | [16] 48.5% [30 µM] | [17] 72.6% [30 µM] | [18] 35.3% [30 µM] | [20] 33% [30 µM]
active: [19] 6.12% [30 µM]

Cn1c(=O)[nH]c(=O)c2nc(CCC(=O)NCCC(=O)O)c(=O)[nH]c21
inactive: [1] 106% | [2] 106% | [3] 99.5% | [4] 86.6% | [5] 106% | [6] 101% | [7] 93.5% | [8] 114% | [9] 109% | [10] 106% | [11] 113% | [12] 111% | [13] 101% | [14] 106% | [15] 106% | [16] 101% | [17] 98.6% | [18] 113% | [19] 89.8% | [20] 105%

Cc1[nH]c(-c2ccc3cc[nH]c3c2)c2c1C(=O)CCCC2
inactive: [1] 71% | [2] 47.8% | [3] 50.8% | [4] 22.2% | [5] 32.7% | [6] 41.2% | [7] 11.9% | [8] 44.4% | [9] 64.7% | [10] 68.6% | [11] 50.9% | [12] 21.9% | [13] 46.4% | [14] 78.2% | [15] 48.5% | [16] 25.5% | [17] 36.9% | [18] 51% | [19] 21.9% | [20] 40.7%

COc1cc(/C=C/c2cc(/C=C/c3ccc(O)c(OC)c3)n(-c3c(C)cccc3C)c(=O)n2)ccc1O
inactive: [2] 17.7% | [3] 11.6% | [5] 27.4% | [7] 17.2% | [20] 12.6%
active: [1] -6.04% | [4] 1.61% | [6] 6.48% | [8] -6.94% | [9] 7.03% | [10] 6.55% | [11] 0.0669% | [12] -27.4% | [13] 0.393% | [14] 9.05% | [15] 3.15% | [16] -37.7% | [17] 9.72% | [18] 5.84% | [19] -4.97%

COc1ccc(S(=O)(=O)N2CCCCC2)cc1NC(=O)c1[nH]c(C)c2c1CCCCC2=O
active: [4] 9.67% | [5] 1.34% | [8] -19.2%
inactive: [1] 19.6% | [2] 33.9% | [3] 34.9% | [6] 19.8% | [7] 11.4% | [9] 42% | [10] 36.6% | [11] 34.3% | [12] 10.1% | [13] 32.8% | [14] 48.4% | [15] 42% | [16] 19.7% | [17] 15.3% | [18] 23.5% | [19] 15.4% | [20] 28.3%

CCN(CC)CCCCNc1c2ccc(Cl)cc2nc2ccc(OC)cc12
active: [1] 2.05% | [2] -8.96% | [3] 4.57% | [4] -14.6% | [6] -56.7% | [7] 9.92% | [8] -83.9% | [9] -27.8% | [10] -22.2% | [11] -19% | [12] -33.9% | [13] 5.44% | [14] -12.2% | [15] -50.2% | [16] 7.93% | [17] 3.67% | [18] -25.8% | [19] -23.2% | [20] 4.68%
inactive: [5] 15.4%

COc1ccc(-n2nc(C)c3c(Nc4ccc(NC(=O)Nc5ccc(Cl)c(C(F)(F)F)c5)cc4)ncnc32)cc1
inactive: [9] 17.2% | [11] 20.8% | [15] 20.8% | [17] 18.6%
active: [1] -30.2% | [2] 6.63% | [3] 3.5% | [4] 4.67% | [5] 5.29% | [6] 1.09% | [7] -3.15% | [8] -3.28% | [10] 8.28% | [12] 0.105% | [13] 5.05% | [14] 4.07% | [16] 1.72% | [18] 5.65% | [19] -12% | [20] 1.32%

NNCCc1ccc(NC(=O)CCCc2ccc(/C=C/C(=O)NO)cc2)cc1
inactive: [1] 52.4% | [2] 69.2% | [3] 55.8% | [4] 49.2% | [5] 76.5% | [6] 88.3% | [7] 93.6% | [8] 47% | [9] 16.5% | [10] 12.1% | [11] 18.2% | [12] 37.5% | [14] 71.4% | [15] 29.9% | [16] 64.1% | [17] 62.9% | [18] 55.3% | [19] 21.2% | [20] 44.3%
active: [13] 8.02%

COc1cc2c(cc1-c1c(C)noc1C)ncc1nc(C3CCOCC3)n([C@@H](C)COC(F)F)c12
inactive: [1] 76.4% | [2] 55.8% | [3] 66.5% | [5] 26.6% | [6] 36.9% | [9] 55.6% | [10] 48% | [11] 28.5% | [12] 18.4% | [13] 45% | [14] 65.2% | [15] 46.4% | [17] 67% | [18] 42.3% | [20] 50.6%
active: [4] -38.3% | [7] -11.1% | [8] -6.79% | [16] 2.74% | [19] 8.31%

Cc1cc(C)nc(SC2=C(Nc3cc(Cl)ccc3O)C(=O)N(Cc3ccccc3)C2=O)n1
inactive: [1] 97.6% [30 µM] | [2] 83.9% [30 µM] | [3] 91.6% [30 µM] | [4] 82.4% [30 µM] | [5] 23.8% [30 µM] | [6] 88.7% [30 µM] | [7] 99.7% [30 µM] | [8] 75.5% [30 µM] | [9] 22.1% [30 µM] | [10] 46.3% [30 µM] | [11] 54% [30 µM] | [12] 36.5% [30 µM] | [13] 76.4% [30 µM] | [14] 123% [30 µM] | [15] 71.2% [30 µM] | [16] 103% [30 µM] | [17] 83.8% [30 µM] | [18] 88.3% [30 µM] | [19] 82.7% [30 µM] | [20] 74.6% [30 µM]

Cc1ccccc1COc1ccc(-c2onc(C)c2-c2ccc(Cl)cc2)cc1
inactive: [1] 37.1% | [2] 75.1% | [3] 68.3% | [4] 72.4% | [5] 84.3% | [6] 67% | [7] 48.7% | [8] 38.6% | [9] 38.2% | [10] 32.8% | [11] 34% | [12] 81% | [13] 75.8% | [14] 87.6% | [15] 82.7% | [16] 59.5% | [17] 52.5% | [18] 20.7% | [19] 59.4% | [20] 39.2%

O=Nc1c(O)c(Cl)cc2ccccc12
inactive: [1] 93.4% | [2] 111% | [3] 82.6% | [4] 64.3% | [5] 66.3% | [6] 65.3% | [7] 76.5% | [8] 77.2% | [9] 39.4% | [10] 45.7% | [11] 71.7% | [12] 40.1% | [13] 68.6% | [14] 115% | [15] 78.9% | [16] 81.4% | [17] 59.1% | [18] 67.3% | [19] 89.4% | [20] 72.2%

CN1CCN(CCCOc2cccc3nc(Nc4cc(Cl)cc(Cl)c4)ccc23)CC1
active: [4] -15.8% | [6] -5.36% | [9] -40.7% | [10] -47.7% | [11] -30.2% | [12] -14.8% | [14] 3.71% | [20] 6.46%
inactive: [1] 86.9% | [2] 26.6% | [3] 36.1% | [5] 71.9% | [7] 30.7% | [8] 23.8% | [13] 51.4% | [15] 42.7% | [16] 90.2% | [17] 42.8% | [18] 26.3% | [19] 37.5%

Nc1ccc(-c2cc3c(Nc4ccc(Oc5cccc(C(F)(F)F)c5)c(Cl)c4)ncnc3s2)cc1
inactive: [1] 88.1% | [2] 54.8% | [3] 57.3% | [4] 47.3% | [5] 90.3% | [6] 60.5% | [7] 60.3% | [8] 89.5% | [9] 48.9% | [10] 48.2% | [11] 50.4% | [12] 53.1% | [13] 73.3% | [14] 93.4% | [15] 77.8% | [16] 83% | [17] 59.9% | [18] 56.6% | [19] 83.1% | [20] 69.7%

— PubChem BioAssay (NCI)
